According to PubChem BioAssay AID743449 (Broad Institute, 2014):
In all, about 9,900 compounds went through this assay and about 90 (0.9%) were called active. Another 2% or so got no clear call; they are omitted.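 Rule for the calls: active = mean normalized replicate activity at least 50 and at least half of replicates each reaching 50; inconclusive = only one of the two criteria met; inactive = neither criterion met.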 The full list was thinned out, with actives kept by preference.

Assay: YAP1 pathway inhibitors via CTGF transcript, primary screen, DLD1 colon cancer cells, RT-qPCR, single point (AID 743449);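 note: 0% = neutral control wells and 100% = dasatinib control wells; higher means stronger suppression of CTGF expression like dasatinib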
Conditions: DLD1 CTGF mRNA qPCR, 24 h; at 12.5 µM; hits give high values

| Structure (SMILES) | inhibition |
| --- | --- |
| CN1C(=O)c2cc(NC(=O)Nc3ccccc3Cl)ccc2OC[C@@H]2O[C@@H](CC(=O)O)CC[C@H]21 | -2.71% (inactive) |
| C/C=C/c1ccc([C@@H]2[C@H](CO)N(CC3CCCC3)C23CN(S(=O)(=O)CC)C3)cc1 | -25.3% (inactive) |
| CO[C@H]1CC[C@@H]2CCOc3ccc(C#N)cc3C(=O)N(C)C[C@@H](c3ccccc3)CC(=O)N(C)C[C@@H]1O2 | -39.9% (inactive) |
| CC(C)(C)[S@@](=O)N1Cc2cc(C(=O)NCCc3ccncc3)nc(-c3cccc(-c4cccc(C#N)c4)c3)c2[C@H]1CCO | 67.3% (active) |
| C[C@@H]1CN([C@@H](C)CO)C(=O)c2ccccc2-c2ccccc2CO[C@@H]1CN(C)S(=O)(=O)c1cn(C)cn1 | 63% (active) |
| C[C@@H]1CN([C@@H](C)CO)C(=O)c2cc(NC(=O)Nc3cccc4ccccc34)ccc2O[C@@H](C)CCCCO[C@@H]1CN(C)Cc1ccc(C(F)(F)F)cc1 | -20.9% (inactive) |
| COc1cccc(C#Cc2ccc3c(c2)O[C@@H](CN(C)C(=O)CN2CCOCC2)[C@@H](C)CN([C@H](C)CO)S3(=O)=O)c1 | 8.35% (inactive) |
| CC(C)(C)S(=O)N1Cc2cc(C(=O)NCc3ccc(Oc4ccccc4)cc3)nc(-c3cccc(-c4cccc(F)c4)c3)c2[C@@H]1CCO (some centres undefined) | 9.98% (inactive) |
| CCCC(=O)Nc1ccc2c(c1)C(=O)N(C)[C@H]1CC[C@@H](CC(=O)N3CCCCC3)O[C@@H]1CO2 | -2.53% (inactive) |
| CCCNC[C@@H]1[C@@H](c2ccc(C3=CCCCC3)cc2)[C@@H](CO)N1C(=O)C1CCC1 | -79.5% (inactive) |
| CS(=O)(=O)N1CC(=O)N2[C@H](C1)[C@H](c1ccc(C#Cc3ccc(F)cc3)cc1)[C@@H]2CO | -7.23% (inactive) |
| CO[C@@H](CN(C)S(=O)(=O)c1cccc(Cl)c1)[C@H](C)CN(C(=O)Nc1ccccc1F)[C@H](C)CO | -17% (inactive) |
| COc1ccc(NC(=O)N2CCCCN3[C@H](CO)[C@H](c4ccc(-c5ccccc5F)cc4)[C@H]3C2)cc1 | -50.7% (inactive) |
| C[C@H](CO)N1C[C@H](C)[C@H](CN(C)C(=O)c2cc(-c3ccccc3)on2)OCc2cnnn2CCCC1=O | 29.3% (inactive) |
| C[C@@H]1CCCCO[C@H](CN(C)C(=O)Nc2ccccc2)[C@H](C)CN([C@@H](C)CO)C(=O)c2cc(NC(=O)Nc3ccccc3)ccc2O1 | 0.777% (inactive) |
| C[C@H]1CN([C@@H](C)CO)C(=O)c2ccccc2-c2ccccc2CO[C@H]1CN(C)Cc1ccc2c(c1)OCCN2C | -29.2% (inactive) |
| O=C(c1cccc(F)c1)N1CCCCN2[C@H](CO)[C@H](c3ccc(C#CC4(O)CCCC4)cc3)[C@H]2C1 | 11.6% (inactive) |
| CCNC(=O)[C@@H]1[C@@H](CO)[C@@H]2Cn3c(cccc3=O)[C@H]1N2C(=O)Nc1cc(F)ccc1F | -43% (inactive) |
| O=C(CN1CCOCC1)N1CC(=O)N2[C@H](C1)[C@@H](c1ccc(-c3cccc(F)c3)cc1)[C@@H]2CO | 10.6% (inactive) |
| CO[C@@H]1CC[C@H]2CCOc3ccc(C#N)cc3C(=O)N(C)C[C@@H](c3ccccc3)CC(=O)N(C)C[C@@H]1O2 | -20.2% (inactive) |
| C[C@@H]1CN([C@H](C)CO)C(=O)CCCn2nncc2CO[C@@H]1CN(C)Cc1cccc(C(F)(F)F)c1 | 61.3% (active) |
| COc1ccccc1NC(=O)N1CCCCN2[C@@H](CO)[C@@H](c3ccc(-c4cccc(C#N)c4)cc3)[C@@H]2C1 | -18.2% (inactive) |

| Structure (SMILES) | inhibition |
| --- | --- |
| CC(C)c1cccc(NC(=O)C[C@H]2CC[C@H]3[C@@H](COc4ccc(NC(=O)NCc5ccccc5)cc4C(=O)N3C)O2)c1 | 22.2% (inactive) |
| CO[C@H](CN(C)S(=O)(=O)c1ccc(C)cc1)[C@H](C)CN([C@H](C)CO)S(=O)(=O)c1cccc(Cl)c1 | 16.6% (inactive) |
| CO[C@H](CN(C)Cc1ccc2c(c1)OCO2)[C@@H](C)CN(C(=O)Nc1ccc(F)cc1)[C@H](C)CO | -17.7% (inactive) |
| O=C1N[C@H](Cc2ccccc2)COCc2cnnn2CC[C@@H]1Cc1ccc(-c2ccccc2)cc1 | 10.4% (inactive) |
| O=C(c1cccc(F)c1)N1CCCCN2[C@H](C1)[C@@H](c1ccc(C#CC3(O)CCCC3)cc1)[C@@H]2CO | 30.5% (inactive) |
| C[C@H]1CN([C@@H](C)CO)C(=O)c2ccccc2-c2ccccc2CO[C@@H]1CN(C)S(=O)(=O)c1cn(C)cn1 | -12.7% (inactive) |
| COc1ccc2c3c([nH]c2c1)[C@H](CO)NCC31CCN(C(=O)Cc2cccnc2)CC1 | 51% (active) |
| C[C@@H]1CC=CC[C@@H](c2cccc(Cl)c2)NC(=O)[C@H](Cc2ccccc2)N(C)C(=O)c2ccccc2O1 (mixture of isomers) | 50.4% (active) |
| COc1ccccc1NC(=O)N1CCCCN2[C@@H](CO)[C@H](c3ccc(-c4cccc(C#N)c4)cc3)[C@@H]2C1 | 75% (active) |
| CC(C)NC(=O)N[C@@H]1CC[C@@H](CC(=O)NCCCN(C)C)O[C@H]1CO | 1.3% (inactive) |
| CCc1nc(N2[C@@H](C#N)[C@@H](c3ccccc3-c3ccc(F)cc3)[C@@H]2CO)sc1C | 10.1% (inactive) |
| O=C(Nc1ccc2c(c1)[C@H]1C[C@@H](CC(=O)N3CCc4ccccc4C3)O[C@H](CO)[C@H]1O2)c1ccc2c(c1)OCO2 | 56.2% (active) |
| C[C@@H]1CN([C@@H](C)CO)C(=O)c2cc(NC(=O)Nc3ccccc3)ccc2O[C@@H](C)CCCCO[C@@H]1CN(C)C(=O)Nc1ccccc1 | 62.7% (active) |
| O=S(=O)(c1ccccc1)N1CCCCN2[C@@H](CO)[C@H](c3ccc(C#CC4CCCC4)cc3)[C@@H]2C1 | 1.07% (inactive) |
| CN1CCN(C(=O)C[C@H]2CC[C@@H]3[C@@H](COc4ccc(NC(=O)C5CCOCC5)cc4C(=O)N3C)O2)CC1 | 27.7% (inactive) |
| O=C(CN1CCOCC1)N1CC(=O)N2[C@H](CO)[C@H](c3ccc(-c4cccc(F)c4)cc3)[C@@H]2C1 | -2.97% (inactive) |
| CCc1nc(N2[C@H](CO)[C@H](c3ccccc3-c3ccc(F)cc3)[C@@H]2C#N)sc1C | -17.7% (inactive) |
| COCC#Cc1ccc([C@H]2[C@@H](CO)N3CCCCN(Cc4cccnc4)C[C@H]23)cc1 | -7.41% (inactive) |
| O=S(=O)(c1ccccc1)N1CCCCN2[C@H](C1)[C@@H](c1ccc(C#CC3CCCC3)cc1)[C@@H]2CO | 50.5% (active) |
| O=C(C1CCOCC1)N1C[C@H]2[C@@H](c3ccccc31)[C@H](CO)N2C(=O)Cc1ccccn1 | -3.22% (inactive) |
| NCC[C@H]1CC[C@H](NC(=O)NC2CCCCC2)[C@@H](CO)O1 | 23.6% (inactive) |
| C[C@@H]1CN([C@H](C)CO)C(=O)c2cc(C#Cc3ccccc3)cnc2O[C@@H]1CN(C)C(=O)c1ccccc1 | 14.1% (inactive) |

| Structure (SMILES) | inhibition |
| --- | --- |
| C[C@@H]1CN([C@@H](C)CO)C(=O)c2cccc(NS(=O)(=O)c3ccc(F)cc3)c2O[C@@H]1CN(C)Cc1ccc(Cl)c(Cl)c1 | -11.4% (inactive) |
| C[C@@H]1CC=CC[C@@H](c2cccc(Cl)c2)NC(=O)[C@@H](Cc2ccccc2)N(C)C(=O)c2ccccc2O1 (mixture of isomers) | 67.5% (active) |
| COc1ccccc1NC(=O)N1CCCCN2[C@H](C1)[C@@H](c1ccc(-c3cccc(C#N)c3)cc1)[C@@H]2CO | -9.55% (inactive) |
| C[C@H](CO)N1C[C@H](C)[C@@H](CN(C)C(=O)Nc2ccccc2)OCCCC[C@H](C)Oc2ccc(NC(=O)Nc3ccccc3)cc2C1=O | 20% (inactive) |
| COCCNC(=O)C[C@@H]1C[C@H]2c3cc(NC(=O)CN(C)C)ccc3O[C@H]2[C@H](CO)O1 | 0.098% (inactive) |
| C[C@@H]1CN([C@@H](C)CO)C(=O)CCCn2nncc2CO[C@H]1CN(C)C(=O)c1cc(-c2ccccc2)on1 | -32.7% (inactive) |
| C[C@H]1CN([C@@H](C)CO)C(=O)Cc2cc(NC(=O)C3CCCCC3)ccc2O[C@H]1CN(C)Cc1ccc(Cl)c(Cl)c1 | 35.6% (inactive) |
| N#Cc1cccc(-c2ccc3c(c2)[C@H]2[C@H](CCN2S(=O)(=O)c2ccc(F)cc2)[C@H](CO)N3)c1 | 20.1% (inactive) |
| O=C(CC1CC1)N1CC(=O)N2[C@@H](CO)[C@H](c3ccc(C#Cc4cccc(F)c4)cc3)[C@@H]2C1 | 33% (inactive) |
| C[C@H]1CN([C@@H](C)CO)C(=O)c2cc(NS(=O)(=O)c3cn(C)cn3)ccc2O[C@H]1CN(C)S(=O)(=O)c1ccc(F)cc1 | -21.9% (inactive) |
| CC(C)NC(=O)N[C@@H]1CC[C@H](CC(=O)NCCCN(C)C)O[C@@H]1CO | 50.2% (active) |
| C[C@@H]1CCCCO[C@H](CN(C)Cc2ccncc2)[C@H](C)CN([C@H](C)CO)C(=O)c2cc(NC(=O)Cc3ccccc3)ccc2O1 | 7.17% (inactive) |
| CN1C(=O)c2cc(NC(=O)Cc3cccs3)ccc2OC[C@@H]2O[C@@H](CC(=O)NCCc3ccncc3)CC[C@H]21 | 60.1% (active) |
| COc1ccc2c3c(n(C)c2c1)[C@@H](CO)N(Cc1ccncc1)CC31CN(C(=O)Nc2cccc(F)c2)C1 | 52.9% (active) |
| COc1cccc(C(=O)Nc2ccc3c(c2)C(=O)N(C)[C@@H]2CC[C@H](CC(=O)N[C@@H](C)c4ccccc4)O[C@@H]2CO3)c1 | -43.4% (inactive) |
| C[C@@H]1CN([C@@H](C)CO)S(=O)(=O)c2ccc(C#Cc3cccc(F)c3)cc2O[C@H]1CN(C)S(=O)(=O)c1cn(C)cn1 | 8.89% (inactive) |
| C[C@H](CO)N1C[C@H](C)[C@@H](CN(C)C(=O)Nc2ccc3c(c2)OCO3)Oc2c(NC(=O)c3nc4ccccc4s3)cccc2C1=O | 46.6% (inactive) |
| O=C(Nc1ccc(F)cc1)N1CC(=O)N2[C@H](C1)[C@@H](c1ccc(-c3cccc(F)c3)cc1)[C@@H]2CO | -72.3% (inactive) |
| O=C(c1cccc(F)c1)N1CCCCN2[C@@H](CO)[C@H](c3ccc(C#CC4(O)CCCC4)cc3)[C@@H]2C1 | 68.7% (active) |
| COc1ccc2c3c(n(C)c2c1)[C@@H](CO)N(C(C)=O)CC31CN(S(=O)(=O)c2ccccc2)C1 | 1.07% (inactive) |
